As a reminder, the AC50 is the midpoint of the concentration-response curve, whichever way the signal moves.

Structures are written as SMILES. The source holds several records for some structures; these can differ, active in one and inactive in another. Activity calls are given as the source filed them. How the source made its calls: active means hit-call score of the fitted dose curve at least 0.9, where 1 is the maximum; inactive means score below 0.9.

Among the data in PubChem BioAssay (EPA / NIEHS) are outcome and AC50 values, retold here.

Chain of Myc proto-oncogene protein (Homo sapiens) (P01106 whole entry, looked up, the tested form may be a part): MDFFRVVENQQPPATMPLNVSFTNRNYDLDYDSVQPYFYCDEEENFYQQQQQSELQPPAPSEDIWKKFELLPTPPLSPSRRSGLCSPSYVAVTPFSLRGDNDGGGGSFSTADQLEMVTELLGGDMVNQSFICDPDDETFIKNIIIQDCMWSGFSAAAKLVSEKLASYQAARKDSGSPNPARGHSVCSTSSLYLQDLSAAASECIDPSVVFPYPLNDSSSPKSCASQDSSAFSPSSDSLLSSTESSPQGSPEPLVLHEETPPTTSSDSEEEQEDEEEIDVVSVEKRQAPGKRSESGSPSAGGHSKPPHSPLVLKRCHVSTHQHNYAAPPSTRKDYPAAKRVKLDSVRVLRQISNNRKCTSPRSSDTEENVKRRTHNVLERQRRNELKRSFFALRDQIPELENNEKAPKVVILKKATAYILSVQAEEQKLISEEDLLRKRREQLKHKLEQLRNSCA

This assay concerns the target Myc proto-oncogene protein (Homo sapiens) (UniProt P01106). Nature of the assay: ATG_Myc_CIS: Attagene CIS-FACTORIAL HepG2 Assay for human Myelocytomatosis (Myc) Proto-Oncogene Transcription Factor (AID 2282990). The conditions noted are these: HepG2, Attagene cis-reporter transcription factor activity; actives raise or lower the signal. The procedure, abridged: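 After 24 h chemical treatment of HepG2 cells carrying multiplexed cis-regulated reporter constructs, reporter transcripts quantified by RT-PCR and capillary electrophoresis of fluorescent fragments. Gain or loss fitted against DMSO baseline.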
As to `CCCCC(CC)CN1C(=O)C2C3C=CC(C3)C2C1=O` (stereo not drawn), the compound was classed as inactive.
On the same count and under the same terms, for `O=C(O)C1(C(=O)Nc2ccc(Cl)cc2Cl)CC1` the value was “inactive”; for `COC(=O)c1ccccc1C(=O)O`, “inactive”; for `c1ccc(Nc2ccccc2)cc1`, “inactive”.
On the same count and under the same terms, for `CCOC(=O)NCCOc1ccc(Oc2ccccc2)cc1` the value was “inactive”.
Consider `CC(C)(c1ccc(O)cc1)c1ccc(O)cc1`, for which the AC50 was 2.29 µM (active) and the compound was called inactive.
As to `O=C(Nc1ccc([N+](=O)[O-])cc1Cl)c1cc(Cl)ccc1O`, the call was inactive.
The same measure, in the same setting: for `COC(=O)c1cccc(C)c1S(=O)(=O)NC(=O)Nc1nc(OCC(F)(F)F)nc(N(C)C)n1` the value was “inactive”.
The same measure, in the same setting: for `CCCCOC(=O)[C@@H](C)Oc1ccc(Oc2ccc(C(F)(F)F)cn2)cc1` the value was “inactive”; for `O=C(c1ccc(O)cc1O)c1ccc(O)cc1O`, “inactive”; for `CC(C)(C)[C@@H](O)[C@@H](Cc1ccc(Cl)cc1)n1cncn1`, “inactive”.
Same read-out and setting: under `c1ccc2[nH]c(-c3cscn3)nc2c1` stands “inactive”; under `CCOC(=O)C(C)Oc1ccc(Oc2nc3ccc(Cl)cc3o2)cc1` (stereo not drawn), “inactive”; under `CCC(C)OC(=O)N1CCCCC1CCO` (stereo not drawn), “inactive”.
For the compound `N#CSCSc1nc2ccccc2s1`, the compound was classed as inactive.
The same measure, in the same setting: for `CCN(Cc1c(F)cccc1Cl)c1c([N+](=O)[O-])cc(C(F)(F)F)cc1[N+](=O)[O-]` the value was “inactive”.
For the compound `CC(C)CCCCCCc1ccc(O)cc1`, the concentration at half-maximal activity (AC50) was 15.4 µM (active) and the call was inactive.
As to `CCNc1nc(N)nc(Cl)n1`, the outcome was inactive.
The same measure, in the same setting: under `COC(=O)c1c(Cl)nn(C)c1S(=O)(=O)NC(=O)Nc1nc(OC)cc(OC)n1` stands “inactive”; under `C[C@]12C[C@H](O)[C@H]3[C@@H](CCC4=CC(=O)CC[C@@]43C)[C@@H]1CC[C@@H]2C(=O)CO`, “inactive”.
Same read-out and setting: for `C#C[C@]1(O)CC[C@H]2[C@@H]3CCC4=CC(=O)CC[C@@H]4[C@H]3CC[C@@]21CC` the value was “inactive”; for `CCCN(CCC)c1c([N+](=O)[O-])cc(C(F)(F)F)c(N)c1[N+](=O)[O-]`, “inactive”.
As for `COC(=O)c1ccc(CNS(C)(=O)=O)cc1S(=O)(=O)NC(=O)Nc1nc(OC)cc(OC)n1`, the outcome was inactive.
The same measure, in the same setting: for `CCSC(=O)N(CC(C)C)CC(C)C` the value was “inactive”; for `CCCOC(=O)c1ccc(C(=O)OCCC)nc1`, “inactive”; for `COC(=O)c1ccccc1S(=O)(=O)NC(=O)Nc1nc(OC(F)F)cc(OC(F)F)n1`, “inactive”.
On to `CCCCOC(=O)C(C)Oc1ccc(Oc2ccc(C(F)(F)F)cn2)cc1` (stereo not drawn), for which the result was inactive.
Still for that read-out and setting: under `COc1nc(C)nc(NC(=O)NS(=O)(=O)c2ccccc2OCCCl)n1` stands “inactive”; under `O=C(c1ccccc1)C1CCCCC1`, “inactive”.
Consider `CC(=O)S[C@@H]1CC2=CC(=O)CC[C@]2(C)[C@H]2CC[C@@]3(C)[C@@H](CC[C@@]34CCC(=O)O4)[C@H]12`, for which the AC50 was 7.76 µM (active) and the compound was called inactive.
